Consider 42 sequences from article PMC7819943, “Rice protein-binding microarrays: a tool to detect cis-acting elements near promoter regions in rice”.

Whole data set: some 35,000 sequences, median “fluorescence intensity (a.u.)” near 10,000, cut for the highest 2% near 52,000. For the sample, the highest values were picked, then their nearest neighbours and some sequences at random.

In the test the target is T1, OsWOX13 (Oryza sativa, UniProt Q5QMM3 1-267).
T1 sequence: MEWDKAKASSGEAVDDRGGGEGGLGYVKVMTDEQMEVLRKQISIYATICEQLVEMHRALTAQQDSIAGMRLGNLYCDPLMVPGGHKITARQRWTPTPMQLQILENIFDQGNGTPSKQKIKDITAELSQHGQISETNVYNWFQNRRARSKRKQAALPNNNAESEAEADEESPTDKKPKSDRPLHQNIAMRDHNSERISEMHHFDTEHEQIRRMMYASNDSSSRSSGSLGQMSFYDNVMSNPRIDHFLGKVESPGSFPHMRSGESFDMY
In words: protein-binding microarray (RPBM); PBS, 2% BSA, 51.3 ng/ul salmon testes DNA, 50 uM zinc acetate, 200 nM TF, 25 C, 1 h; high values mean tight binding. The note with it: protein: recombinant; tags: N-terminal polyhistidine and DsRed monomer fusion (pET32a); label: CyDye5-dUTP incorporated in the synthesized complementary strand; 3' TTTTT single-stranded linker to array surface; dsDNA, one strand shown. The gist of the method: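 Per-feature fluorescence intensity (arbitrary units), read on an Axon 4000B scanner, is the binding signal. Transcription factors carrying an N-terminal polyhistidine tag and DsRed fusion were expressed in E. coli BL21-CodonPlus and purified on Ni–NTA. A custom Agilent array, made double-stranded by primer extension with Cy5-dUTP and blocked with 2% BSA, was incubated with 200 nM protein in PBS, 2% BSA, salmon testes DNA and 50 µM zinc acetate at 25 °C for 1 h and then washed.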
For the sequence “TATCTACTAATTTAACTTATAAATGGGTTTATGGGTTGACCGGAGTCACCTAGTGCAG”, the binding signal was 11200 fluorescence intensity (a.u.). Next, “AACTTATTCCAATTATCAAACTCCGCTGCTCAACCAGGCCCGGAGTCACCTAGTGCAG”: 5860 fluorescence intensity (a.u.); “ACCATTGATGGTCCCAATTTAAAATATTTGGCCGAATCTTCGGAGTCACCTAGTGCAG”: 3840 fluorescence intensity (a.u.); “AATTGCGTGATTGTGCTAATCAAAATGCAGAATTGGATATCGGAGTCACCTAGTGCAG”: 23000 fluorescence intensity (a.u.).

Take “ACATAACATATGAGATTGAAATTTCTTGAACCATACATTACGGAGTCACCTAGTGCAG”: the binding signal is 9950 fluorescence intensity (a.u.). As for “TTATAATTGGAAAATAAATGAAGGGTTATAATTAAATGAACGGAGTCACCTAGTGCAG”, the figure is 12000 fluorescence intensity (a.u.). On to “AAGCTTCCTTTGATTGATCCGACTCCACCAAGAACACGATCGGAGTCACCTAGTGCAG”, for which the binding signal was 22000 fluorescence intensity (a.u.).

As for “ACTAATTTCATAACTCTCCTGGAAACCGTGAGATGAATCTCGGAGTCACCTAGTGCAG”, the binding signal was 6360 fluorescence intensity (a.u.). On to “CCTCCTGTTAACTCGTATCACCTCCCTCCCTCACTGAACCCGGAGTCACCTAGTGCAG”, for which the binding signal was 7850 fluorescence intensity (a.u.). Next, “GGTAATATTTTGATTAAATTTGACTAAATTTTGTTTAAAACGGAGTCACCTAGTGCAG”: 11800 fluorescence intensity (a.u.); “GAGCTCAGCTTGCAGGGAGCTTGGGTGTGTGATCATACACCGGAGTCACCTAGTGCAG”: 63900 fluorescence intensity (a.u.).

“CCAAGCAAATAATCCGATAGATTGAATCGGTGAGTTACCACGGAGTCACCTAGTGCAG”: the binding signal was 9630 fluorescence intensity (a.u.). Consider “ACAAGTTGATGGGGACACTTTTCTTATGTAGTATATAATTCGGAGTCACCTAGTGCAG”, for which the binding signal was 3270 fluorescence intensity (a.u.). Consider “CACATGATTGATATCTCGTCACTGCTCGTAACTTCAGCCTCGGAGTCACCTAGTGCAG”, for which the binding signal is 62100 fluorescence intensity (a.u.). Turning to “ATCACACCCTAAATTGACTGTATTTGTGCTGAATTTTACACGGAGTCACCTAGTGCAG”, the binding signal is 12300 fluorescence intensity (a.u.). Consider “GTCTTCAAATTATATTAGTTATAACTATAGTTCACACAATCGGAGTCACCTAGTGCAG”, for which the binding signal is 4610 fluorescence intensity (a.u.). As for “ACAGATTGAGAGGGAGCTCAGGGAACCAGTCTCACAAAATCGGAGTCACCTAGTGCAG”, the figure is 8100 fluorescence intensity (a.u.). As for “GATAGATAGATAGATAGATAGATAGATTTGTTGGCTGTGTCGGAGTCACCTAGTGCAG”, the binding signal is 63500 fluorescence intensity (a.u.). As for “AGTTATAATGGAATTAATTATAATTATAGTATAGTTAGATCGGAGTCACCTAGTGCAG”, the figure is 28600 fluorescence intensity (a.u.); as for “TTGTGATTGATTTCACACCCAAACAACAAGTAGTCAGCTACGGAGTCACCTAGTGCAG”, 61300 fluorescence intensity (a.u.); as for “TTATTTATCAGTCTGATTTTATATAATGTAATATTATGCACGGAGTCACCTAGTGCAG”, 3150 fluorescence intensity (a.u.). Next, “AAAATTATGGATTGGATGATTAATCACTGATAGGTAGTACCGGAGTCACCTAGTGCAG”: 56900 fluorescence intensity (a.u.); “GTGCATCACCAATCAAAACAGGAGGTGTTTGGAACTCCGTCGGAGTCACCTAGTGCAG”: 3870 fluorescence intensity (a.u.). Next, “GGATAAAATTTAAATTGTACCAGTTTACGACGAATTACATCGGAGTCACCTAGTGCAG”: 8600 fluorescence intensity (a.u.); “ACTGATTGACGTTTCTCATAACTAAAATATAGGTATTGTGCGGAGTCACCTAGTGCAG”: 60900 fluorescence intensity (a.u.); “TTCATTAATCACAGATTCAATTTGCTCCTATATATAATCCCGGAGTCACCTAGTGCAG”: 12700 fluorescence intensity (a.u.). For “CCAGTCAAGGGAACAGATTGACCAATCGTTCACACCAGTGCGGAGTCACCTAGTGCAG”, the binding signal was 18400 fluorescence intensity (a.u.). As for “TTTCAGTTATTTCCTAATTATATTTCTATATGGACTTAGTCGGAGTCACCTAGTGCAG”, the figure is 9980 fluorescence intensity (a.u.); as for “TGCATGAATTGATCAACAAGACAAAAGTTACAAAACATGTCGGAGTCACCTAGTGCAG”, 4160 fluorescence intensity (a.u.); as for “TAGCTGATTATTACAGATGTTGGAGGATGAATAATTGTGACGGAGTCACCTAGTGCAG”, 13500 fluorescence intensity (a.u.). In the case of “TTGATTTGAAAGGTACTACCTCTGTTTCAGGTTAGAAAGTCGGAGTCACCTAGTGCAG”, the binding signal was 3380 fluorescence intensity (a.u.). As to “GAAACATGTTGAGATTGATTTACATTTTGTGCGCGAGAAGCGGAGTCACCTAGTGCAG”, the binding signal was 18000 fluorescence intensity (a.u.). As for “TATGATTAAAATTGTTTTGAACCATTGCACGCACCAGCATCGGAGTCACCTAGTGCAG”, the figure is 18500 fluorescence intensity (a.u.); as for “TGTTTAAGTTTGTCCTAATTACCTGTCACATTTTCCGTGCCGGAGTCACCTAGTGCAG”, 8460 fluorescence intensity (a.u.). With “TTACTTAATTACTATAGATAATTAGTTGATTAGTGTTACTCGGAGTCACCTAGTGCAG”, the binding signal is 45000 fluorescence intensity (a.u.). In the case of “TCGACTTCTGATTGATGTCAGTAATGGTGTACCAGTGCTGCGGAGTCACCTAGTGCAG”, the binding signal is 41200 fluorescence intensity (a.u.). As to “GGGATTGGTTGAGAAAATAAAACAGATATATAAGTTTATCCGGAGTCACCTAGTGCAG”, the binding signal was 3160 fluorescence intensity (a.u.).

Regarding “TCACATTGATATTAATTAATCTAGATAAATATATATATGTCGGAGTCACCTAGTGCAG”, the binding signal is 17200 fluorescence intensity (a.u.).

For the sequence “ATTATTGATTTGATGAAACTAATTTAGTATTATAAATATTCGGAGTCACCTAGTGCAG”, the binding signal was 34600 fluorescence intensity (a.u.). As for “CAGAAACTGAAATACCAATTGATTCTTCCAATTCCCTGAACGGAGTCACCTAGTGCAG”, the figure is 6740 fluorescence intensity (a.u.). As for “ATGATTTTCATCCGTTAGATTTGATGAATAAAGTATGAAGCGGAGTCACCTAGTGCAG”, the figure is 11100 fluorescence intensity (a.u.). As for “GGATAATGATTTGACATTGATTGCGGTCTCGTTATTTTCTCGGAGTCACCTAGTGCAG”, the figure is 59500 fluorescence intensity (a.u.).
